The list is not random: actives were taken first. Their share in the collection is about 3.1%.
C2C12 statin: suppressors of simvastatin-induced myotoxicity in C2C12 myotubes; AID 602340; 330,000 tested, 0.78% active; ATP luminescence, 48 h; scaled: DMSO 0, geranylgeraniol control 100; rescue of ATP level, % at 7.49 µM;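 active = mean ATP rescue above about 67%, or every replicate alone reaching that limit, limit read from the data, passing the limit was not always enough; inconclusive = no clear call, values can overlap the other calls; inactive = mean under the limit and some replicate under it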;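 note: myotubes were challenged with 10 µM simvastatin during compound exposure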
MITF act: MITF TRPM1 promoter activation in melanoma cells | SK-MEL-5 TRPM1-promoter luciferase, 24 h; % of positive control, neutral wells = 0 | activation, % at 12.5 µM | 300,000 tested, 0.75% active | AID 588334;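 active = mean activation of at least 80% with every replicate also reaching 80%; inconclusive = mean reaches 80% but some replicate falls short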;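 note: 0% = neutral control wells and 100% = parthenolide positive control wells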
Rtt109 Vps75: C. albicans Rtt109 histone acetyltransferase inhibition. AID 540336. Q5AAJ8. 330,000 tested, 0.16% active. inhibition, % at 34.9 µM. purified Rtt109/Vps75, ThioGlo CoA-SH fluorescence, 4 h;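 active = inhibition of at least 50% in every replicate; inconclusive = best replicate reaches 50% inhibition but some replicates fall short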
Target sequence (Q5AAJ8 whole entry, looked up): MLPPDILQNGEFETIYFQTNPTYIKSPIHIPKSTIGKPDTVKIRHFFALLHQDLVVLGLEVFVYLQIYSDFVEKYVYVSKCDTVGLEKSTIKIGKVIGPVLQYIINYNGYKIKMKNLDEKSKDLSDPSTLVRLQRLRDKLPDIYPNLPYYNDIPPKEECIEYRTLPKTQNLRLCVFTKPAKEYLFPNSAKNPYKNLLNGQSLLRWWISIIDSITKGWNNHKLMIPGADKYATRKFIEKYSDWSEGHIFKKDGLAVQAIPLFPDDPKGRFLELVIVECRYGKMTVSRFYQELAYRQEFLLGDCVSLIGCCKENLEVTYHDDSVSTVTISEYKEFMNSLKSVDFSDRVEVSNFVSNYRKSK
Wnt bcat act: activators of Wnt/beta-catenin signaling; activation, % at 9.35 µM; Wnt/beta-catenin reporter cell assay, activator, plate reader; 300,000 tested, 1.2% active; in the data active = activation above about 30%, passing the limit was not always enough; inconclusive = no clear call, values can overlap the other calls;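 note: 0% = neutral control wells and 100% = positive control wells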
esBAF inh: blocks esBAF chromatin remodeling in mouse ES cells; Bmi1-luciferase knock-in reporter, 24 h; 100% = twice the neutral-well signal; reporter increase, % at 12.5 µM; 350,000 tested, 2% active; AID 602393; in the data active = activation above about 40%; inconclusive = no clear call, values can overlap the other calls;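 note: 0% = median of the plate's neutral control wells and 100% = double that signal; a rise in the Bmi1 reporter signal indicates esBAF inhibition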
* marks the source's active call; other numbers are inactive results; u = inconclusive; x = no result given; ! = a repeat was not active.

SMILES | C2C12 statin | MITF act | Rtt109 Vps75 | Wnt bcat act | esBAF inh
O=C(NC1CC1)c1cc2cc3ccccc3nc2s1 | -15.6 | 71.2 | 2.3 | 19.4 | 69.7*
COC(=O)[C@H]1[C@H](CO)[C@H]2Cn3c(ccc(-c4ccccc4F)c3=O)[C@H]2N1CC1CCCC1 | 25.1 | x | x | x | -3.0
O=C(Nc1ccc(C(F)(F)F)cc1)N[C@H]1CC[C@@H](CCn2cc(C3(O)CCCC3)nn2)O[C@@H]1CO | -8.4 | x | x | x | 6.8
Fc1ccccc1Cn1nnc(-c2ccc3c(c2)OCO3)n1 | 10.6 | 66.9 | -7.7 | 70.8* | 21.7
C[C@@H]1CN([C@@H](C)CO)C(=O)c2cc(N(C)C)ccc2O[C@@H](C)CCCCO[C@@H]1CN(C)C(=O)Nc1ccc2c(c1)OCO2 | 29.1 | x | x | x | 0.8
Cc1nnc(SCC(=O)N(C)CC(=O)Nc2ccc(F)cc2)n1Cc1ccccc1 | x | -3.9 | -2.9 | -1.3 | x
O=C(COC(=O)Cc1ccccc1F)NCc1ccc(Cl)cc1 | 100.4* | -10.8 | -3.4 | -2.0 | x
CN1c2ccc(-c3ccc(C#N)cc3)cc2[C@H]2[C@H](CCN2C(=O)c2cccc(F)c2)[C@@H]1CO | -5.7 | x | x | x | -1.6
C[C@@H]1CCCCO[C@H](CN(C)C(=O)Nc2ccccc2)[C@H](C)CN([C@@H](C)CO)C(=O)c2cc(NC(=O)Nc3cccc4ccccc34)ccc2O1 | x | x | x | x | 0.9
COc1ccc(S(=O)(=O)Nc2ccc3c(c2)C(=O)N([C@H](C)CO)C[C@@H](C)[C@H](CN(C)S(=O)(=O)c2c(C)noc2C)OCCCC[C@@H](C)O3)cc1 | x | x | x | x | 2.9
Fc1ccc(Cn2c(-c3cscn3)nc3ccccc32)c(Cl)c1 | 47.1 | 3.9 | 1.5 | -6.3 | -3.5
CCC(=O)Nc1nc2c(OC)ccc(OC)c2s1 | 15.4 | -9.6 | 13.7 | 6.9 | -3.5
CCCNC(=O)C[C@@H]1C[C@H]2c3cc(NS(=O)(=O)c4cccc(OC)c4)ccc3O[C@H]2[C@@H](CO)O1 | -0.1 | x | x | x | 4.9
CCC(C)NC(=O)Cc1c(C)c2cc3c(cc2oc1=O)OC(C)(C)CC3 (stereo not given) | -8.5 | 62.9 | 4.2 | 12.5 | 67.2*
CCSc1cc(C)nc2c(-c3ccc(Cl)cc3)c(C)nn12 | 92.6* | 0.1 | -6.6 | -3.2 | 0.8
Cc1ccccc1NC(=O)c1nnn(-c2ccc3c(c2)OCCO3)c1N | x | 86.5* | 19.2 | 36.5* | x
CC(=O)N1CCN(C2=Nc3cccc4cccc2c34)CC1 | 13.6 | 19.6 | -4.1 | 11.0 | 16.7
O=C(NC1CCCCC1)C(=S)NCc1ccccc1 | -3.0 | 56.9 | -10.6 | 8.5 | 50.4*
O=C(C[C@H]1CC[C@H]2[C@@H](COC[C@H](O)CN2Cc2cocn2)O1)NCc1cccc(F)c1 | 37.1 | x | x | x | -4.9
O=C(CN1CCOCC1)NCC[C@@H]1CC[C@@H](NC(=O)Nc2ccc(F)cc2)[C@@H](CO)O1 | 2.0 | x | x | x | 5.7
CCOc1ccc(C(F)(F)F)cc1NC(C)=O | 96.1* | x | -0.1 | -0.9 | -7.0
COc1cc(C)nc(Nc2nc(C)c(C(C)=O)s2)n1 | 6.3 | 0.1 | -0.1 | x | -11.9
O=[N+]([O-])c1ccc(Cc2nnc(-c3ccccc3Cl)o2)cc1 | 5.9 | 102.8* | -5.7 | 4.3 | -5.5
CSc1ccccc1OCc1cc(C(=O)NC(C)CCn2cccn2)no1 (stereo not given) | x | 5.6 | -9.0 | -1.1 | x
CCc1nnc(NS(=O)(=O)c2ccc(N/C=C(\C=O)c3nc4cc(Cl)ccc4o3)cc2)s1 | 93.1* | -10.2 | x | -3.8 | 5.6
SMILES | C2C12 statin | MITF act | Rtt109 Vps75 | Wnt bcat act | esBAF inh
O=C1CC(/C=C/c2ccncc2)=Nc2ccccc2N1 | 2.5 | -3.9 | -4.5 | 0.0 | 88.2*
O=C(Nc1ccccc1)N1CC=C(c2ccc(F)cc2)CC1 | 15.5 | 102.9* | 9.5 | x | 60.8*
Cc1noc(C)c1NC(=O)N(C)C[C@H]1Oc2c(NC(=O)Nc3ccc4c(c3)OCO4)cccc2C(=O)N([C@H](C)CO)C[C@@H]1C | 83.1*! | -7.6 | -6.0 | 6.6 | 4.6
CC(C)CCNC(=O)C1CC(c2cccc(F)c2)=NO1 (stereo not given) | -0.3 | 0.1 | 2.4 | 3.7 | -0.6
CCSS(=O)(=O)c1cccc2cccnc12 | x | x | 153.8* | 2.8 | x
Cc1cccc(OCC(O)CNC(=O)c2ccccc2C(=O)O)c1 (stereo not given) | 0.0 | 15.6 | 1.1 | x | 1.0
COc1ccc(-c2nc(SC)n(S(=O)(=O)c3ccccc3)n2)cc1 | 0.6 | 56.5 | -2.7 | x | 52.8*
CCCN1C(=O)C(O)(C/C(C)=N/O)c2ccccc21 (stereo not given) | 125.0* | 2.3 | -0.2 | x | 0.8
COc1ccc(NC(=O)N2CCCCN3[C@H](CO)[C@H](c4ccc(C#Cc5ccccn5)cc4)[C@H]3C2)cc1 | 4.4 | x | x | x | 4.0
c1ccc(Cn2nnnc2C(c2ccccn2)N2CCOCC2)cc1 (stereo not given) | -18.2 | -3.9 | 62.6* | x | -1.6
CC(=O)Nc1cc(C)nn1-c1nc2ccccc2s1 | x | -14.5 | 0.5 | 0.6 | x
O=[N+]([O-])c1ncccc1OCc1ccc(Cl)c(Cl)c1 | -74.1 | 66.9 | -0.3 | 18.3 | 66.6*
Oc1ccccc1-c1cc(-c2cccc(F)c2)n[nH]1 | 7.7 | x | 17.7 | x | 45.1*
CO[C@H]1CN(C)C(=O)c2ccc(NC(=O)NC(C)C)cc2OC[C@H](C)N(C(=O)NC(C)C)C[C@H]1C | -12.2 | x | x | x | 1.8
COc1ccc(C(=O)Cn2c(=N)n(C)c3ccccc32)cc1 | 4.6 | x | -3.3 | 1.4 | 87.4*
Cc1cccc(-c2cc(C(=O)NCc3ccccn3)c3ccccc3n2)c1 | x | 2.8 | 5.2 | -1.9 | x
O=C(C#Cc1ccccc1)Nc1cccc(F)c1 | 159.2* | x | -6.1 | -4.5 | -76.6
O=C(Nc1ccon1)c1ccc(Br)s1 | -4.1 | 2.8 | -8.0 | 7.8 | 10.8
CO[C@H]1CN(C)C(=O)c2cc(NC(=O)C3CC3)ccc2OC[C@H](C)N(C)C[C@@H]1C | -4.1 | x | x | x | -1.1
O=C(N/N=C/c1ccc(N2CCOCC2)cc1)c1ccc(NS(=O)(=O)c2cccs2)cc1 | -0.6 | -0.7 | -2.2 | 2.7 | 6.5
CCC(=O)Nc1ccccc1C(=O)OCC(=O)c1ccc2ccccc2c1 | 9.2 | 7.7 | -5.5 | 50.2* | 18.7
Cc1ccc(S(=O)(=O)Nc2nc3ccccc3nc2NCc2ccco2)cc1 | -3.6 | -4.9 | 0.9 | x | 92.2*
O=C(Cc1nc2ccccc2[nH]c1=O)c1ccccc1 | x | 28.8 | -31.8 | 32.9* | x
COC(=O)c1ccc(COC(=O)c2ccc(SC)cc2OC)cc1 | 6.0 | 16.7 | 0.6 | -4.4 | 62.8*
COc1ccc(/C=N/NC(=O)COc2ccc(Cl)cc2Cl)cc1Cn1nc(C)cc1C | x | -20.0 | 54.0* | -5.3 | x

Assay outcomes deposited in PubChem by Broad Institute.
